Laboratory results taken from PubChem BioAssay (NCI).
About 79,000 compounds went through this panel and 15% of them were active in at least one assay; those are over-represented in the sample as a whole. Values without a mark were called inactive. Calls of active or inactive are those of the source. No stated cut-off is given here; in the data, active means growth inhibition above about 70%; inactive means the rest.

Assay: NCI Yeast Anticancer Drug Screen. Data for the wt1 strain (AID 149);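 further: 0% = growth of vehicle-treated wt1 cultures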
Conditions: S. cerevisiae wt1 strain (SPY 50644) growth inhibition, active compounds read high
Protocol: Growth inhibition of yeast strains with defined genetic alterations is measured as a screen for potential anti-cancer activity. Selected strains with alterations in DNA damage repair or cell cycle control were exposed to compounds and growth inhibition was measured relative to vehicle treated controls. The strain used in this assay is wt1

SMILES | growth inhibition (at 1.2 µM) | growth inhibition (at 3.7 µM) | growth inhibition (at 11.0 µM) | growth inhibition (at 33.0 µM) | growth inhibition (at 100.0 µM)
CC1=C(C(=O)NCc2ccccc2)C(c2ccccc2)C(C(=O)NCc2ccccc2)=C(C)N1 | 0% | -1% | -4% | 4% | 89% (active)
CCOC(=O)CC1(C(=O)OCC)c2[nH]c3ccccc3c2CCN1Cc1ccccc1 (stereo not given) | -3% | -2% | -1% | -5% | 42%
CCc1ccc2c(c1)N(CC(C)CN(C)C)c1ccccc1S2 (stereo not given) | -2% | -4% | -6% | -5% | 32%
Cc1cccc[n+]1C1CCc2c(ccc3ccccc23)C1=O (stereo not given) | -2% | -4% | -1% | -3% | 13%
Cc1c2cc[n+](Cc3ccc(I)cc3)cc2c(C)c2c1[nH]c1ccccc12 | 10% | 8% | 89% (active) | 98% (active) | 97% (active)
O=c1ssc(=Nc2ccccc2)n1-c1ccccc1 | -3% | -5% | -4% | 0% | 11%
CCN(CC)CCN(C)CCc1ccc(Br)cc1 | 5% | 11% | 19% | 32% | 83% (active)
CN1C(=O)c2ccc3ccccc3c2C1=O | 2% | 3% | 17% | 25% | 25%
